PubChem BioAssay
Some of the results follow. Calls of active or inactive are those of the source.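 The calls were made as follows, unless noted: active = drop in membrane potential signal beyond 5 SD of the control wells in both duplicate plates; inactive = the rest.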

Tests used:
[1] = parental HEK293 membrane potential modulation, confirmation, counter-screen for TRPC6 modulator project, cell-based (AID 488924;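 active = membrane potential signal moves up or down beyond 5 SD from buffer-only wells, on both duplicate plates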); conditions: parental HEK293, membrane potential dye fluorescence; at 10 µM
[2] = modulation of acetylcholine-evoked membrane potential, parental HEK293, confirmation, counter-screen for TRPC6 modulator project, cell-based, second counter-screen, membrane potential dye (AID 488926;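 active = membrane potential signal drops by more than 5 SD from the mean control signal, in both duplicate plates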;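 as to inhibition: plate controls were acetylcholine ECmax control wells for no effect and buffer only wells for full effect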); conditions: parental HEK293, membrane potential dye fluorescence, at 10 µM, after compound, maximal acetylcholine stimulation; hits give high values
[3] = test system: Transient receptor potential cation channel subfamily C member 4 (mouse); assay: TRPC4 modulation by TRPC6 hit compounds, confirmation, selectivity assay for TRPC6 modulator project, cell-based, HEK293 TRPC4/mu-opioid, membrane potential dye, mouse (AID 488927;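 active = membrane potential signal moved up or down beyond 5 SD of buffer control wells, in both duplicate plates, actives on both sides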;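 as to percent change from control (negative = decrease, positive = increase): plate controls were assay buffer wells for no effect and DAMGO maximal-effect wells for full effect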); conditions: membrane potential fluorescence, at 10 µM
[4] = test system: TRPC4 (transient receptor potential cation channel C4), mouse; assay: TRPC4 inhibition by TRPC6 hit compounds, confirmation, selectivity assay for TRPC6 modulator project, cell-based, second screen, HEK293 TRPC4/mu-opioid, membrane potential dye (AID 488928); conditions: membrane potential dye fluorescence, at 10 µM, stimulated with maximal-effect DAMGO; hits give high values;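 also: TRPC4 counter screen for TRPC6 hits run under conditions tuned for TRPC6 not TRPC4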
[5] = target: Short transient receptor potential channel 6 (Mus musculus) (UniProt Q61143); assay: mouse TRPC6 channel activators, confirmation, HEK293 cells, membrane potential dye, duplicate (AID 488961;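 active = ratio signal rise beyond 5 SD above unstimulated control wells' mean, seen in both duplicate runs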;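 as to activation: plate controls were buffer EC0 wells for no effect and acetylcholine ECmax response for full effect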); conditions: HEK293-TRPC6 membrane potential dye fluorescence, FDSS, at 10 µM; hits give high values
[6] = target: Short transient receptor potential channel 6 (Mus musculus) (UniProt Q61143); assay: mouse TRPC6 channel inhibitors, confirmation, HEK293 cells, membrane potential dye, duplicate (AID 488960;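 active = fluorescence ratio falls more than 5 SD below the full-stimulation control mean, in both duplicate runs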;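 as to inhibition: integrated fluorescence ratio of peak minus minimum over baseline after agonist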); conditions: ACh-evoked depolarization, at 10 µM; hits give high values
[7] = target: Potassium voltage-gated channel subfamily KQT member 1 (Homo sapiens) (UniProt P51787); assay: KCNQ1 potassium channel inhibitors, confirmation, cell-based, Tl flux, duplicate (AID 588353;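 active = primary screen active, with duplicate mean exceeding buffer control mean plus 3 SD of buffer wells, cut at about 28% in these data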;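 also: 0% = buffer control ratio and 100% = XE991 inhibitor control ratio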); conditions: KCNQ1 cell line, FluxOR thallium flux fluorescence, at 10 µM, hits give high values
[8] = thallium flux effects in parental CHO cells, counter-screen for KCNQ1 inhibitor project, cell-based, Tl flux (AID 588366;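 active = mean of duplicate thallium-flux fluorescence ratios in parental host cells more than 5 SD below the buffer control mean, cut at about 0.38 in these data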;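 also: ratio is peak minus minimum fluorescence divided by baseline fluorescence; actives read low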); conditions: parental CHO-K1, FluxOR thallium flux fluorescence ratio; at 10 µM; hits give low values; zero means no signal rise above baseline
[9] = target: Potassium voltage-gated channel subfamily KQT member 2 (Rattus norvegicus) (UniProt O88943); assay: KCNQ2 channel inhibition, selectivity assay for KCNQ1 inhibitor project, cell-based (AID 651746;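 active = mean percent inhibition of the KCNQ2 thallium signal more than 5 SD above the buffer-only control wells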;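 also: 0% = buffer control wells and 100% = XE-991 inhibitor control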); conditions: KCNQ2 cells, FluxOR thallium flux fluorescence, at 10 µM; hits give high values
[10] = target: Potassium voltage-gated channel subfamily E member 1 (Homo sapiens) + Potassium voltage-gated channel subfamily KQT member 1 (Homo sapiens) (UniProt P15382+P51787); assay: KCNQ1/KCNE1 channel inhibition, selectivity assay for KCNQ1 inhibitor project, CHO-K1 cells, thallium flux, FluxOR (AID 652147;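 active = mean percent inhibition of duplicate wells above the buffer-only control mean plus 3 SD of those controls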;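 also: 0% = buffer only wells and 100% = XE-991 inhibitor control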); conditions: FluxOR thallium flux fluorescence, at 10 µM; hits give high values
[11] = thallium flux activation in parental CHO cells, counter-screen for KCNQ1 potentiator project (AID 493006;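 active = duplicate-averaged activation above buffer control mean plus 5 SD of those controls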); conditions: parental CHO-K1 cells, FluxOR thallium flux, at 10 µM; hits give high values
[12] = target: Potassium voltage-gated channel subfamily KQT member 1 (Homo sapiens) (UniProt P51787); assay: KCNQ1 potassium channel potentiators, confirmation, FluxOR thallium flux, CHO cells, duplicates (AID 493007;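 active = potentiation averaged over duplicate wells exceeding buffer-only control mean by more than 3 SD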;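 also: cells depolarized by a potassium plus thallium sulfate stimulus after compound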); conditions: KCNQ1 cell line, FluxOR thallium flux fluorescence, at 10 µM; hits give high values, % of reference activator effect, buffer zero
[13] = target: Potassium voltage-gated channel subfamily KQT member 2 (Rattus norvegicus) (UniProt O88943); assay: rat KCNQ2 channel potentiation, selectivity assay for KCNQ1 potentiator project, KCNQ2-CHO-K1 cells (AID 493009;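 active = mean duplicate potentiation above the buffer control mean plus 5 SD of buffer wells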;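 also: assay conditions were tuned for KCNQ1 rather than KCNQ2 modulators; signal is max minus min fluorescence divided by baseline after thallium stimulus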); conditions: FluxOR thallium flux fluorescence, at 10 µM; hits give high values, scaled: buffer 0, activator control 100
[14] = target: Potassium voltage-gated channel subfamily KQT member 1 (Homo sapiens) (UniProt P51787); assay: KCNQ1 channel current potentiators, confirmation, orthogonal assay for KCNQ1 potentiator project, IonWorks patch clamp, KCNQ1-CHO cells (AID 493184;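 active = current rise at least 3 SD above the untreated control mean in each of two repeat wells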); conditions: automated patch clamp current, at 10 µM; hits give high values

Sequence of Potassium voltage-gated channel subfamily KQT member 1 (Homo sapiens) (P51787 whole entry, looked up): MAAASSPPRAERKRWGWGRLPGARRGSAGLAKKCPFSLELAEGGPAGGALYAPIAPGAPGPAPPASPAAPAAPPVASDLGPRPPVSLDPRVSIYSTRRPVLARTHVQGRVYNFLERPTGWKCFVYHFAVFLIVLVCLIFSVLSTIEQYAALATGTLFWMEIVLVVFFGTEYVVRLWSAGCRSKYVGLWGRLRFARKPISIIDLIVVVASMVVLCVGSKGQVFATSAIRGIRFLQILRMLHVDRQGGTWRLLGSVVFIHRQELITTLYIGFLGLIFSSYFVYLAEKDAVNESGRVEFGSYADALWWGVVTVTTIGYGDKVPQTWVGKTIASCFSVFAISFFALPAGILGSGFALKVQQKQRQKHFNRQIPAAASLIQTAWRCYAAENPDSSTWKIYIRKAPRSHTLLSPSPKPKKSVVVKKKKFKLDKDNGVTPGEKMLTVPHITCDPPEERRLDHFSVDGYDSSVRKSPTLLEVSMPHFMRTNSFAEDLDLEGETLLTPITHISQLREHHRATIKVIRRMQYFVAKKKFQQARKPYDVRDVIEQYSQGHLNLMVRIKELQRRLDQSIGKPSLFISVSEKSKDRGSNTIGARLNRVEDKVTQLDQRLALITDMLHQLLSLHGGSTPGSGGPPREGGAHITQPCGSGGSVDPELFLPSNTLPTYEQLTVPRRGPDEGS
Sequence of Potassium voltage-gated channel subfamily KQT member 2 (Rattus norvegicus) (O88943 whole entry, looked up): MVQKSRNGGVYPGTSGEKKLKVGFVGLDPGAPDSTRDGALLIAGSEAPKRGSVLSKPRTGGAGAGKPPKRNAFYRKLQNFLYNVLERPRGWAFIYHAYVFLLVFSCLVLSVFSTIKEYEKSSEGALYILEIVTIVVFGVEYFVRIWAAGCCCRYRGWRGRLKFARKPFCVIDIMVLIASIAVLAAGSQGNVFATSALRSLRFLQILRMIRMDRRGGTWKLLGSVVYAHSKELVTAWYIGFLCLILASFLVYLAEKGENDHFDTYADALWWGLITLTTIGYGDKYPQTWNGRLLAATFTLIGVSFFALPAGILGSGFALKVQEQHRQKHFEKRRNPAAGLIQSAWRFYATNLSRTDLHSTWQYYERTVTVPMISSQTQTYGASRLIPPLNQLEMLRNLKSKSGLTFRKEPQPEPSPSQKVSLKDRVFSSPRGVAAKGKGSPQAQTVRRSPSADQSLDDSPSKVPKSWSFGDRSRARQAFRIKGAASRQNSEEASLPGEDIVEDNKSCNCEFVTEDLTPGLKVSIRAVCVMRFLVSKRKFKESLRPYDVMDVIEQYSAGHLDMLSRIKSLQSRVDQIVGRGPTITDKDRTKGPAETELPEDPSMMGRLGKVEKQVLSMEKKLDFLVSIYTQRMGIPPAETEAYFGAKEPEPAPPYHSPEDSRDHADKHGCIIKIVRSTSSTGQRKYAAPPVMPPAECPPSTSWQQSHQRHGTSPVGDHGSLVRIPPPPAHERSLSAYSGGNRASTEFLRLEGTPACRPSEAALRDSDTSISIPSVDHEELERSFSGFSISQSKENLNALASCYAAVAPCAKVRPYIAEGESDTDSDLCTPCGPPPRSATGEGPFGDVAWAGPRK
Sequence of Short transient receptor potential channel 6 (Mus musculus) (Q61143 whole entry, looked up): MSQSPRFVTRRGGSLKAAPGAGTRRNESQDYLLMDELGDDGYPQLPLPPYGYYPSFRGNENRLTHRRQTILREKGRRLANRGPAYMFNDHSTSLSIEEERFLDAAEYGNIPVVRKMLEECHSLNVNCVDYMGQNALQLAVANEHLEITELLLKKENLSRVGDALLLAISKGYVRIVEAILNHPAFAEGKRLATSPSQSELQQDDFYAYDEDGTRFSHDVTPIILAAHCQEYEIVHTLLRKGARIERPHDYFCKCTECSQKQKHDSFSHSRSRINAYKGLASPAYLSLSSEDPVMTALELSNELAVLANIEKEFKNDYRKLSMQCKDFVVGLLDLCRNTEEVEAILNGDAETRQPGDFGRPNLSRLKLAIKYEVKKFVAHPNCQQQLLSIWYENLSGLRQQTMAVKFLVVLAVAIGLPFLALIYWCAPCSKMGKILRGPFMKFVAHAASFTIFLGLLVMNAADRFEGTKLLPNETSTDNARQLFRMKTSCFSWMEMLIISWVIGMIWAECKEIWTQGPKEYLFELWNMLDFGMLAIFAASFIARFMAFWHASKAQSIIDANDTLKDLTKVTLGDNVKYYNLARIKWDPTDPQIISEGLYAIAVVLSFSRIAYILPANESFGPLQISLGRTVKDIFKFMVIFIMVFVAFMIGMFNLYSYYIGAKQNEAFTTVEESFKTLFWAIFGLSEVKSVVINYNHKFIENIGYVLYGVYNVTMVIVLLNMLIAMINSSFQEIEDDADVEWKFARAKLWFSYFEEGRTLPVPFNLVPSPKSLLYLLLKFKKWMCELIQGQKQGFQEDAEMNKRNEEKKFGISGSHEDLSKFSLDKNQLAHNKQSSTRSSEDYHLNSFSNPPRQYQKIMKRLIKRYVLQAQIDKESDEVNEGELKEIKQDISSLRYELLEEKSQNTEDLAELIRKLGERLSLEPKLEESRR
Sequence of Potassium voltage-gated channel subfamily E member 1 (Homo sapiens) + Potassium voltage-gated channel subfamily KQT member 1 (Homo sapiens) (P51787 whole entry, looked up): as the sequence (P51787 whole entry, looked up) above

CN1CCN(/N=C/c2ccc(-c3ccc([N+](=O)[O-])cc3)o2)CC1
inactive: outcome [2]
active: membrane potential signal change [1] 407% | percent change from control (negative = decrease, positive = increase) [3] 65.5% | inhibition [4] 43.5% | activation [5] 158%

O=C(NC1C2CC3CC(C2)CC1C3)c1ccc(N2CCNCC2)c([N+](=O)[O-])c1 (centres undefined)
active: membrane potential signal change [1] -120% | percent change from control (negative = decrease, positive = increase) [3] -22% | inhibition [4] 70.5% | inhibition [6] 57.5%
inactive: outcome [2] | outcome [5]

O=C(C1CCN(S(=O)(=O)Cc2ccccc2)CC1)N1CCCc2ccccc21
inactive: outcome [2] | outcome [4] | outcome [6] | outcome [5]
active: membrane potential signal change [1] 90% | percent change from control (negative = decrease, positive = increase) [3] 8.5%

O=C(O)c1ccc(NC(=O)c2ccc(COc3ccc(Cl)cc3)o2)cc1
inactive: outcome [1] | outcome [2] | outcome [3] | outcome [4] | outcome [6] | outcome [5]

Cc1ccc(NC(=S)N(CCCN2CCCC2)Cc2cccn2Cc2ccc(Cl)cc2)cc1
inactive: outcome [1] | outcome [2] | outcome [3] | outcome [6] | outcome [5]
active: inhibition [4] 47.5%

O=C1CN(C(=O)c2ccccc2F)C(c2ccc(F)cc2)c2cc(F)ccc2N1 (centres undefined)
active: membrane potential signal change [1] 106% | percent change from control (negative = decrease, positive = increase) [3] 26.5%
inactive: outcome [2] | outcome [4] | outcome [6] | outcome [5]

Cc1cccn2c(=O)c3cc(C#N)c(=O)n(CCCN4CCOCC4)c3nc12
active: membrane potential signal change [1] -248% | inhibition [2] 112% | percent change from control (negative = decrease, positive = increase) [3] -54% | inhibition [4] 47.5% | inhibition [6] 67.5%
inactive: outcome [5]

CC(=O)c1cc(NC(=O)c2ccccc2)c(=O)oc1/C=C/N(C)C
inactive: outcome [6] | outcome [5]
active: membrane potential signal change [1] 868% | inhibition [2] 196% | percent change from control (negative = decrease, positive = increase) [3] 43% | inhibition [4] 35.5%

CN(CC(=O)Nc1ccccc1[N+](=O)[O-])Cc1ccc(Br)cc1
inactive: outcome [1] | outcome [2] | outcome [3] | outcome [6] | outcome [5]
active: inhibition [4] 29%

CN(C)c1cc(N)c2ccccc2n1 (tested in a mixture with another compound)
inactive: outcome [2] | outcome [5]
active: membrane potential signal change [1] -230% | percent change from control (negative = decrease, positive = increase) [3] -40.5% | inhibition [4] 82% | inhibition [6] 69.5%

COc1ccc(-c2nnc(NC(=O)CS(=O)(=O)c3ccc(Cl)cc3)o2)c(OC)c1
inactive: outcome [2] | outcome [3] | outcome [4] | outcome [6]
active: membrane potential signal change [1] 86% | activation [5] 46.5%

CC(C)(C)Nc1nc(-c2ccccn2)nc2ccccc12
inactive: outcome [5]
active: membrane potential signal change [1] -424% | inhibition [2] 77% | percent change from control (negative = decrease, positive = increase) [3] -58% | inhibition [4] 74% | inhibition [6] 56.5%

COc1ccc(C(=O)C2CCCN(Cc3cccn3-c3ccccn3)C2)c(C)c1 (centres undefined)
active: inhibition [2] 140% | percent change from control (negative = decrease, positive = increase) [3] -17.5% | inhibition [4] 99% | inhibition [6] 107% | inhibition [7] 41.5% | inhibition [9] 89% | inhibition [10] 39.5%
inactive: outcome [1] | outcome [5] | fluorescence ratio (Tl flux) [8] 0.496

CCCc1cc(=O)oc2c(C)c(O)c(CN3CCCCC3)cc12
active: inhibition [6] 54.5%
inactive: outcome [1] | outcome [2] | outcome [3] | outcome [4] | outcome [5]

CCN(CC)S(=O)(=O)c1ccc(N2CC(C(=O)NCc3cccnc3)CC2=O)cc1 (centres undefined)
inactive: outcome [1] | outcome [2] | outcome [3] | outcome [4] | outcome [6] | outcome [5]

C/C(=N\Nc1nc2ccccc2[nH]1)c1cccs1
active: membrane potential signal change [1] -108% | inhibition [2] 73.5% | percent change from control (negative = decrease, positive = increase) [3] -24% | inhibition [4] 85% | inhibition [6] 76%
inactive: outcome [5]

CCOC(=O)c1sc2nc(CSCC(=O)OCc3ccc(C(=O)OC)o3)[nH]c(=O)c2c1C
active: membrane potential signal change [1] 148% | inhibition [6] 90% | activation [5] 134%
inactive: outcome [2] | outcome [3] | outcome [4]

CN(C)c1ccc(/C=C2\NC(=S)N(Cc3ccccc3)C2=O)cc1
inactive: outcome [2] | outcome [4] | outcome [6] | outcome [5]
active: membrane potential signal change [1] 267% | percent change from control (negative = decrease, positive = increase) [3] 126%

O=C(Nc1cccc(Cl)c1)Nc1ccccc1NS(=O)(=O)c1cccs1
inactive: outcome [1] | outcome [2] | outcome [6] | outcome [5]
active: percent change from control (negative = decrease, positive = increase) [3] -12.5% | inhibition [4] 36.5% | inhibition [7] 122% | fluorescence ratio (Tl flux) [8] 0.346 | inhibition [9] 78.7% | inhibition [10] 109%

CCOC(=O)C1=NN(c2ccc(Cl)cc2)/C(=C/C2=NCCc3cc(OC)c(OC)cc32)S1
inactive: outcome [1] | outcome [2] | outcome [4] | outcome [6] | outcome [5]
active: percent change from control (negative = decrease, positive = increase) [3] -15.5%

O=S(=O)(c1cccc(Cn2nnc(-c3ccc(F)cc3)n2)c1)N1CCOCC1
inactive: outcome [1] | outcome [2] | outcome [3] | outcome [4] | outcome [6] | outcome [5]

CC(NC(=S)Nc1ccc(OC(F)F)cc1)c1ccc(F)cc1 (centres undefined)
inactive: outcome [1] | outcome [2] | outcome [4] | outcome [6] | outcome [5]
active: percent change from control (negative = decrease, positive = increase) [3] -14.5%

Nc1c(C(=O)c2cccs2)sc2nsc(SCCN3CCCCC3)c12
inactive: outcome [2] | outcome [4] | outcome [6] | outcome [5]
active: membrane potential signal change [1] 238% | percent change from control (negative = decrease, positive = increase) [3] 174%

CNc1nc(N)c([N+](=O)[O-])c(Nc2cccc(F)c2)n1
inactive: outcome [11] | outcome [12] | outcome [13] | outcome [14]
